Screens (PubChem BioAssay)
KAT2A inh – inhibitors of human GCN5L2 histone acetyltransferase; Potency, µM (series often up to 58.9 µM), for the others: at the top dose activity change, negative = inhibition, usual class: inhibitors; GCN5L2 HAT assay, ThioGlo1 CoA-SH fluorescence; AID 504327; Q92830; 390,000 tested, 0.21% active; also: % is scaled to controls: 0 for no effect and ±100 for the full control effect
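Preincubate 20nM GCN5L2 with compound 15 min, RT → add 50uM ThioGlo1 + 75uM H3(1-25) + 70uM acetyl-CoA → read fluorescence 0 and 20 min. Primary qHTS; fluorescent artifacts likely.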
PLK1 PBD inh – PLK1 (human) polo-box domain binding inhibition | P53350 | Plk1 PBD binding of FITC phosphopeptide, fluorescence polarization | Potency, µM, without a hit: max response, negative = inhibition, most hits filed as inhibitors | 360,000 tested, 2.8% active | AID 720504; also: series mostly up to about 57 µM; % is scaled to controls: 0 for no effect and ±100 for the full control effect; nearly all actives have a fitted effect of over 65% in size
Target sequence (P53350 whole entry, looked up, the tested form may be a part): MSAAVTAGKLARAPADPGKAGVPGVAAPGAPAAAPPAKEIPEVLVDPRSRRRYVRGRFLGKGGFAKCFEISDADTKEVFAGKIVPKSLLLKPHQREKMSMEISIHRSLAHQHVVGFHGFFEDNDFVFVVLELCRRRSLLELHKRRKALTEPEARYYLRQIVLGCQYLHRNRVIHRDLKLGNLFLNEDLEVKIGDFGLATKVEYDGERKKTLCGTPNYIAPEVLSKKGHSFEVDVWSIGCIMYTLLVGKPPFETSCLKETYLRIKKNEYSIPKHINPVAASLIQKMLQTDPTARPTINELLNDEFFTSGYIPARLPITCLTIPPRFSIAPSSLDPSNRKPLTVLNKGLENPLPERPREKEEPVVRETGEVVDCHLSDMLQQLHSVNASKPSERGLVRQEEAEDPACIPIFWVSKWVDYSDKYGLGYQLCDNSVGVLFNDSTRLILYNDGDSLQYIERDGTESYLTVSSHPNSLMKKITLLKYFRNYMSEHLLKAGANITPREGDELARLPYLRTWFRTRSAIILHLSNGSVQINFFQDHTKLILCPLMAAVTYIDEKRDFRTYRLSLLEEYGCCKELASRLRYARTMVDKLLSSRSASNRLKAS
Mito fusion act – mitochondrial division inhibition or fusion activation. S. cerevisiae fusion-defective mutant growth rescue, CellTiterGlo 48 h. Potency, µM (top dose mostly 46.1 µM), inactives show at the top dose growth rescue (activation), actives largely listed as activators. 320,000 tested, 0.23% active; also: % of control where 0% means no effect; nearly all actives have a fitted effect of over 45% in size
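S. cerevisiae fusion-defective temperature-sensitive mutants (e.g. fzo1-1, mgm1-5) grown 48 h at 37C in YPEG (ethanol/glycerol non-fermentable) medium with 23 nl compound per well; growth rescue read as CellTiterGlo luminescence.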
GLS inh – inhibitors of human glutaminase (GLS) | GLS enzymatic activity, qHTS titration | AID 624170 | 410,000 tested, 0.21% active | O94925 | Potency, µM (top dose mostly 45.5 µM), for inactives: at the highest dose activity change, negative = inhibition, usual class: inhibitors; also: % is scaled to controls: 0 for no effect and ±100 for the full control effect
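hKGA in 45 mM KH2PO4 pH 8.2, 0.02% Tween-20 with pin-transferred compounds; 1 mM L-glutamine (stock) plus glutamate oxidase/HRP/Amplex Red coupling added. Fluorescence read initially and after 30 min at RT.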
PKM2 act – increases activity of human pyruvate kinase M2; Potency, µM (series often up to 57.5 µM), without a hit: at the top dose activation, usual class: activators; P14618; 260,000 tested, 0.34% active; AID 1631; purified PKM2, Kinase-Glo ATP luminescence, activation; response scale: 0% is enzyme alone, no compound; also: % is scaled to controls: 0 for no effect and ±100 for the full control effect; nearly all actives have a fitted effect of over 55% in size
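Purified hPK-M2 (>95%) run at intermediate activity with 0.1 mM ADP and 0.5 mM PEP in 50 mM imidazole pH 7.2, KCl, MgCl2; 1 h room temperature. ATP formed read by Kinase-Glo luminescence; normalized to uninhibited and no-enzyme controls.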
VDR inhibitor – inhibitors of human vitamin D receptor; AID 504847; 400,000 tested, 0.93% active; P11473; Potency, µM, for inactives: max response, negative = inhibition, usual class: inhibitors; VDR-SRC2-3 peptide fluorescence polarization, 2 h; also: % is scaled to controls: 0 for no effect and ±100 for the full control effect
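VDR–SRC2-3 interaction, FP format. Cmpds 23 nl via pintool, brief spin, 2 h ambient incubation.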
Starred values were filed as active, the others as inactive; u = inconclusive; x = not tested or not shown; ! = not confirmed by another sample; [ ] = remark or other dose. Compounds with a hit are over-represented: about 3.4% of the library has one in this group of screens. Calls follow the shape of the dose curve; as a rule, active = well fitted curve in the direction sought with a large enough effect; inconclusive = small, poorly fitted or top-dose-only effect, or another doubt; inactive = no such curve, though single readings can be large; an effect the other way counts as inactive or inconclusive. Potency is read from the fitted curve at half-maximal effect.

SMILES	KAT2A inh	PLK1 PBD inh	Mito fusion act	GLS inh	PKM2 act	VDR inhibitor
COc1ccc2c(c1)OCC(Cc1ccc(OC)c(OC(C)=O)c1)C2=O (stereo not drawn)	-18%	x	x	x	x	-12%
Cn1c(=O)c([N+](=O)[O-])c(-n2cnc3ccccc32)c2ccccc21	2%	-11%	-3%	5%	3%	20µM*
N#CC1(NC(=O)COC(=O)c2ccccc2SCC(=O)N2CCCC2)CCCCC1	-4%	-4%	1%	7%	19%	-10%
O=C(CCS(=O)(=O)c1ccc(F)cc1)Nc1nc(-c2ccncc2)cs1	-25%	12µM*	-2%	u	x	u
O=C(Cl)CCCCCCCC(=O)Cl	37%	x	x	x	x	-1%
Cc1cc(S(=O)(=O)NCC(=O)O)ccc1F	-5%	21µM*	0%	-12%	0%	-17%
Cc1ccc(C(=O)CSc2nsc(C)c2C#N)cc1	1%	15µM*	13%	-7%	-2%	u
O=C(Nc1ccc(S(=O)(=O)Nc2cnc3ccccc3n2)cc1)c1ccc(Cl)c([N+](=O)[O-])c1	-23%	42µM*	1%	0%	4%	u
Cc1cccc(C)c1NC(=O)CN(CC(=O)O)CC(=O)O	7%	x	x	1%	x	5%
O=C(NNc1cc(Cl)ccc1Cl)c1cccs1	-1%	-22%	2%	13µM*	3%	-24%
O=c1c(Cl)c(NCCCO)cnn1-c1nc2ccccc2[nH]1	19%	13µM*	-17%	15%	-62%	-16%
O=C1CCNc2ccc(-c3ccccc3)cc21	-8%	9.5µM*	19%	3%	-3%	-21%
O=C1c2[nH]nc(-c3ccccc3)c2C(c2ccccc2)N1c1cccc(C(F)(F)F)c1 (stereo not drawn)	-3%	x	x	-6%	x	-4%
O=S(=O)(c1ccccc1)N(c1ccccc1)S(=O)(=O)c1ccccc1	x	4%	x	-14%	x	-3%
CCC(C)[C@H]1COCCS(=O)(=O)N1Cc1ccccc1 (stereo partly drawn)	-5%	-3%	1%	-4%	-7%	17%
CCOC(=O)C1CCN(C(=O)COC(=O)CSc2ccc([N+](=O)[O-])cc2)CC1	-1%	u	-9%	8%	x	u
CCCn1cc(S(=O)(=O)c2ccc(Cl)cc2)c(=O)c2cc(OC)ccc21	3%	3µM*	4%	u	x	u
CC[C@H](NC(=O)c1c(C)c(-c2ccccc2)nc2ccccc12)c1ccccc1	-19%	-14%	21µM*!	-14%	-13%	-4%
CCSc1nnc(NC(=O)C(C(F)(F)F)C(F)(F)F)s1	-7%	13µM*	2%	2%	3%	-9%
COc1ccc(-n2c(=O)cnc3cnc(N4CCOCC4)nc32)cc1	-11%	x	x	x	x	-20%
COc1cccc(C(=O)Nc2sc3c(c2C#N)CCN(C(C)=O)C3)c1	-20%	24µM*	14%	3%	1%	79µM*
Nn1c(Cc2ccc(F)cc2)n[nH]c1=S	-2%	19µM*	-4%	-9%	27%	4%
CN(C)c1ccc(-c2cncnc2NCCN2CCOCC2)cc1	-29%	x	x	x	x	40µM*
COc1ccc(S(=O)(=O)N2CCC(C(=O)N[C@H](C(=O)N3CCCC3)C(C)C)CC2)cc1	-3%	27µM*	-1%	11%	x	-14%
COc1ccc(/C=C/c2ccccc2)cc1C1C2C=CCCC2(C)C(=O)N1Cc1ccccc1 (stereo not drawn)	x	x	x	x	x	-28%
SMILES	KAT2A inh	PLK1 PBD inh	Mito fusion act	GLS inh	PKM2 act	VDR inhibitor
Cc1cccc(-c2cnc(C(O)c3ccc(-c4ccccc4)cc3)[nH]2)c1 (stereo not drawn)	x	-3%	x	4%	x	x
O=C(O)CN1C(=O)/C(=C\c2cccc(OCc3ccccc3)c2)SC1=S	-27%	24µM*	3%	18%	6%	56µM*
Cn1c(=O)n(CCc2ccccc2)c(=O)c2c1nc1n2CCN1c1ccc(Cl)cc1	-5%	x	x	0%	x	10%
O=C(Nc1ccccc1)Nc1cccc2ccccc12	1%	-1%	-6%	-3%	-9%	4%
CCc1c2c(nc3ccc(OC)cc13)-c1nc3ccccc3c(=O)n1C2	x	x	x	x	x	1%
O=C(NC(=S)Nc1ccc(Cl)cc1)c1ccccc1	4%	-13%	0%	3%	0%	1%
CC(OC(=O)CC1Sc2ccccc2NC1=O)C(=O)N(C)Cc1ccccc1 (stereo not drawn)	x	19µM*	x	6%	x	-13%
COc1cc(/C=N/Nc2ccccc2[N+](=O)[O-])cc(OC)c1O	-2%	-6%	1%	u	1%	-12%
O=C1/C(=C\c2cc([N+](=O)[O-])ccc2O)SC(=S)N1Cc1ccc(Cl)cc1	-13%	-12%	-77%	1%	x	u
COc1ccc(Nc2ncccc2C(=O)Nc2ccccc2)cc1	-11%	2.7µM*	17%	u	1%	-27%
COc1cc(OC)c(C(=O)OCC(=O)Nc2ccc(S(=O)(=O)N3CCOCC3)cc2)cc1OC	5%	0%	x	-3%	x	-15%
O=c1c(C(c2ccccc2)c2c(O)sc3ccccc3c2=O)c(O)sc2ccccc12	25µM*	-20%	19%	8%	4%	4%
COc1ccc(C(=O)Nc2nc3ccccc3s2)c(OC)c1	-14%	3.4µM*	-19%	u	-4%	u
CCOc1ccc(N=C2Sc3nc4ccc(C)cc4cc3CN2CCOC)cc1	-8%	-7%	-2%	-3%	0%	3%
CCN(CC)S(=O)(=O)c1ccc2oc(C(=O)NC(C)C)c(C)c2c1	2%	27µM*	4%	3%	-4%	-10%
O=C1CCCCCN1C(=O)c1ccc(C(=O)N2CCCCCC2=O)cc1	-4%	30µM*	-2%	0%	-1%	-2%
CCOC(=O)C(C)N1C(=O)S/C(=C\c2ccc(-c3ccccc3C(=O)O)o2)C1=O (stereo not drawn)	-7%	u	-1%	13µM*	x	-18%
CC(=O)Nc1nc(C)c(C(C)=O)s1	-7%	1%	-1%	-10%	-4%	-2%
CC(C)OC(=O)[C@@H]1CC[C@H](C)[C@@H](CCC[C@@H]2C[C@@H](O)C[C@H](CC#N)O2)O1	x	x	x	x	x	3%
